Assay results: PubChem BioAssay (EPA / NIEHS)
Activity calls are given as the source filed them. How the source made its calls: active means hit-call score of the fitted dose curve at least 0.9, where 1 is the maximum; inactive means score below 0.9.

Tests used:
Details in all cases: mRNA level, 48 h; actives raise or lower the signal
[1] = read-out: MicroRNA 122 (MIR122), gene 406906; test: LTEA_HepaRG_MIR122: Life Technologies and Expression Analysis (LTEA) Assay for MicroRNA 122 (MIR122) using HepaRG (AID 2283516); further: the transcript read is the microRNA miR-122
In short: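 Differentiated human HepaRG cells in serum-free induction medium exposed 48 h to 8 half-log concentrations from 100 uM in 0.5% DMSO, duplicate. MIR122 quantified by Fluidigm TaqMan qRT-PCR, normalised to ACTB, GAPDH, POLR2A; fold change fitted bidirectionally versus DMSO.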

[2] = read-out: matrix metalloproteinase-10 (MMP10), MMP10 (gene 4319); test: LTEA_HepaRG_MMP10: Life Technologies and Expression Analysis (LTEA) Assay for matrix metalloproteinase-10 (MMP10) using HepaRG (AID 2283517)
In short: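 HepaRG, collagen I, ~100,000 cells/well; serum-free induction medium; 48 h exposure, duplicate, 8-pt half-log to 100 uM, 0.5% DMSO. Readout: TaqMan qRT-PCR, normalized to ACTB/GAPDH/POLR2A; bidirectional fit vs DMSO.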

[3] = read-out: MYC, MYC (gene 4609); test: LTEA_HepaRG_MYC: Life Technologies and Expression Analysis (LTEA) Assay for MYC using HepaRG (AID 2283518)
In short: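 Differentiated HepaRG cells exposed 48 h in serum-free induction medium to 8 concentrations (top 100 uM, half-log steps; 0.5% DMSO), duplicate. MYC mRNA measured by Fluidigm qRT-PCR, normalized to ACTB, GAPDH, POLR2A; bidirectional fit versus DMSO.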

[4] = read-out: matrix metalloproteinase-3 (MMP3), MMP3 (gene 4314); test: LTEA_HepaRG_MMP3: Life Technologies and Expression Analysis (LTEA) Assay for matrix metalloproteinase-3 (MMP3) using HepaRG (AID 2283519)
In short: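 Differentiated human HepaRG cells, plated 48 h on collagen I, were exposed in duplicate for 48 h in serum-free induction medium to eight half-log concentrations up to 100 uM in 0.5% DMSO. MMP3 mRNA was quantified by TaqMan qRT-PCR, normalised to ACTB, GAPDH and POLR2A.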

[5] = read-out: Paternally Expressed 10 (PEG10), PEG10 (gene 23089); test: LTEA_HepaRG_PEG10: Life Technologies and Expression Analysis (LTEA) Assay for Paternally Expressed 10 (PEG10) using HepaRG (AID 2283520)
In short: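 Differentiated HepaRG cells exposed 48 h in serum-free induction medium to eight half-log concentrations topping at 100 uM, 0.5% DMSO, in duplicate. PEG10 mRNA quantified by TaqMan qRT-PCR, normalized to ACTB, GAPDH and POLR2A; bidirectional fit versus DMSO.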

[6] = read-out: Nuclear factor NF-kappa-B p105 subunit (Homo sapiens) (UniProt P19838); test: LTEA_HepaRG_NFKB1: Life Technologies and Expression Analysis (LTEA) Assay for Nuclear Factor Kappa B Subunit 1 (NFKB1) using HepaRG (AID 2283521);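 further: TaqMan qRT-PCR transcript normalised to ACTB GAPDH and POLR2A housekeeping genes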
In short: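 Differentiated human HepaRG cells in serum-free induction medium with 0.5% DMSO were exposed for 48 h to eight half-log concentrations, top 100 uM, in duplicate. NFKB1 mRNA measured by Fluidigm TaqMan qRT-PCR, normalised to ACTB, GAPDH and POLR2A; bidirectional fit versus DMSO.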

[7] = read-out: Protein phosphatase 2A (PPP2R4), PTPA (gene 5524); test: LTEA_HepaRG_PPP2R4: Life Technologies and Expression Analysis (LTEA) Assay for Protein phosphatase 2A (PPP2R4) using HepaRG (AID 2283522)
In short: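 Differentiated human HepaRG cells in serum-free induction medium were exposed 48 h to 8 concentrations (top 100 µM, half-log steps, duplicate) in 0.5% DMSO. PPP2R4 mRNA was measured by TaqMan qRT-PCR, normalised to ACTB, GAPDH and POLR2A, and fitted bidirectionally versus DMSO.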

[8] = read-out: Phosphatase and tensin (PTEN), PTEN (gene 5728); test: LTEA_HepaRG_PTEN: Life Technologies and Expression Analysis (LTEA) Assay for Phosphatase and tensin (PTEN) using HepaRG (AID 2283523)
In short: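 Differentiated human HepaRG cells, plated 48 h then switched to serum-free induction medium, were exposed in duplicate for 48 h to eight half-log concentrations up to 100 uM in 0.5% DMSO. PTEN mRNA measured by TaqMan qRT-PCR, normalized to ACTB/GAPDH/POLR2A, bidirectional fit versus DMSO.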

[9] = read-out: solute carrier (SLC22A1), SLC22A1 (gene 6580); test: LTEA_HepaRG_SLC22A1: Life Technologies and Expression Analysis (LTEA) Assay for solute carrier (SLC22A1) using HepaRG (AID 2283524)
In short: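 Human HepaRG cells were plated 48 h, switched to serum-free induction medium, then exposed in duplicate for 48 h to 8-point half-log series from 100 uM in 0.5% DMSO. SLC22A1 mRNA measured by qRT-PCR, normalized to ACTB/GAPDH/POLR2A, fitted bidirectionally versus DMSO.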

[10] = read-out: Pyruvate Dehydrogenase Kinase 4 (PDK4), PDK4 (gene 5166); test: LTEA_HepaRG_PDK4: Life Technologies and Expression Analysis (LTEA) Assay for Pyruvate Dehydrogenase Kinase 4 (PDK4) using HepaRG (AID 2283525)
In short: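 Differentiated human HepaRG cells, pre-cultured 48 h, were exposed in duplicate for 48 h in serum-free induction medium to eight half-log concentrations up to 100 uM in 0.5% DMSO. PDK4 mRNA was quantified by qRT-PCR, normalized to ACTB, GAPDH and POLR2A, bidirectional fitting versus DMSO.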

[11] = read-out: NAD(P)H dehydrogenase [quinone] 1 (NQO1), NQO1 (gene 1728); test: LTEA_HepaRG_NQO1: Life Technologies and Expression Analysis (LTEA) Assay for NAD(P)H dehydrogenase [quinone] 1 (NQO1) using HepaRG (AID 2283526)
In short: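 Differentiated human HepaRG cells in serum-free induction medium, dosed in duplicate for 48 h at 8 half-log concentrations up to 100 uM in 0.5% DMSO. NQO1 mRNA by qRT-PCR normalized to ACTB, GAPDH, POLR2A; bidirectional fit versus DMSO baseline.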

[12] = read-out: Nuclear factor erythroid 2-related factor 2 (Homo sapiens) (UniProt Q16236); test: LTEA_HepaRG_NFE2L2: Life Technologies and Expression Analysis (LTEA) Assay for Nuclear factor erythroid 2-related factor 2 (NFE2L2) Transcription Factor using HepaRG (AID 2283527);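 further: TaqMan qRT-PCR transcript level normalised to ACTB GAPDH and POLR2A housekeeping genes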
In short: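 Differentiated human HepaRG cells in serum-free induction medium were exposed for 48 h to eight concentrations (top 100 uM, half-log dilutions, 0.5% DMSO), in duplicate. NFE2L2 mRNA was quantified by TaqMan qRT-PCR, normalized to ACTB, GAPDH and POLR2A, with bidirectional fitting versus DMSO.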

[13] = read-out: succinate dehydrogenase complex iron sulfur subunit B (SDHB), SDHB (gene 6390); test: LTEA_HepaRG_SDHB: Life Technologies and Expression Analysis (LTEA) Assay for succinate dehydrogenase complex iron sulfur subunit B (SDHB) using HepaRG (AID 2283528)
In short: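 HepaRG cells (~100,000/well, plated 48 h) exposed in duplicate for 48 h in serum-free induction medium to 8-point half-log series from 100 uM in 0.5% DMSO; mRNA by qRT-PCR normalised to ACTB, GAPDH, POLR2A; bidirectional fit versus DMSO.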

[14] = read-out: Signal transducer and activator of transcription 3 (Homo sapiens) (UniProt P40763); test: LTEA_HepaRG_STAT3: Life Technologies and Expression Analysis (LTEA) Assay for Signal transducer and activator of transcription (STAT3) using HepaRG (AID 2283529)
In short: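 Differentiated human HepaRG cells in serum-free induction medium were exposed in duplicate for 48 h to eight half-log concentrations up to 100 uM in 0.5% DMSO. STAT3 mRNA was quantified by TaqMan qRT-PCR, normalized to ACTB, GAPDH and POLR2A, and fitted bidirectionally against DMSO.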

[15] = read-out: solute carrier (SLCO1B1), SLCO1B1 (gene 10599); test: LTEA_HepaRG_SLCO1B1: Life Technologies and Expression Analysis (LTEA) Assay for solute carrier (SLCO1B1) using HepaRG (AID 2283530)
In short: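 Differentiated human HepaRG cells were exposed for 48 h in serum-free induction medium to eight half-log concentrations, top 100 uM, in 0.5% DMSO. SLCO1B1 mRNA was measured by qRT-PCR, normalized to ACTB, GAPDH and POLR2A, and fitted bidirectionally against DMSO.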

[16] = read-out: sulfotransferase 2A1 (SULT2A1), SULT2A1 (gene 6822); test: LTEA_HepaRG_SULT2A1: Life Technologies and Expression Analysis (LTEA) Assay for sulfotransferase 2A1 (SULT2A1) using HepaRG (AID 2283531)
In short: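 HepaRG human liver cells, 48 h exposure in serum-free induction medium to 8 half-log concentrations topping at 100 µM (0.5% DMSO), duplicate wells. SULT2A1 mRNA measured by TaqMan qRT-PCR, normalized to ACTB/GAPDH/POLR2A; bidirectional fit against DMSO.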

[17] = read-out: Transforming Growth Factor (TGFA), TGFA (gene 7039); test: LTEA_HepaRG_TGFA: Life Technologies and Expression Analysis (LTEA) Assay for Transforming Growth Factor (TGFA) using HepaRG (AID 2283532)
In short: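 Differentiated human HepaRG cells, plated 48 h then switched to serum-free induction medium, were exposed in duplicate for 48 h to 8-point half-log series from 100 uM in 0.5% DMSO. TGFA mRNA measured by qRT-PCR, normalized to ACTB/GAPDH/POLR2A, bidirectional fit versus DMSO.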

[18] = read-out: Transforming Growth Factor (TGFB1), TGFB1 (gene 7040); test: LTEA_HepaRG_TGFB1: Life Technologies and Expression Analysis (LTEA) Assay for Transforming Growth Factor (TGFB1) Transporter using HepaRG (AID 2283533)
In short: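 Differentiated HepaRG cells exposed 48 hr in serum-free induction medium to eight half-log concentrations up to 100 uM (0.5% DMSO), duplicate; TGFB1 mRNA by TaqMan qRT-PCR normalised to ACTB, GAPDH, POLR2A; bidirectional fit against DMSO.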

[19] = read-out: TIMP1, TIMP1 (gene 7076); test: LTEA_HepaRG_TIMP1: Life Technologies and Expression Analysis (LTEA) Assay for TIMP1 using HepaRG (AID 2283534);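 further: TaqMan qRT-PCR signal normalized to ACTB GAPDH and POLR2A housekeeping genes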
In short: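 Differentiated HepaRG cells exposed 48 h in serum-free induction medium, duplicates, eight half-log concentrations from 100 uM in 0.5% DMSO. TIMP1 mRNA by qRT-PCR normalized to ACTB, GAPDH, POLR2A; bidirectional fitting against DMSO.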

[20] = read-out: Tumor necrosis factor receptor 1 (TNFRSF1A), TNFRSF1A (gene 7132); test: LTEA_HepaRG_TNFRSF1A: Life Technologies and Expression Analysis (LTEA) Assay for Tumor necrosis factor receptor 1 (TNFRSF1A) using HepaRG (AID 2283535)
In short: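 Differentiated HepaRG cells in serum-free induction medium, exposed 48 h in duplicate to 8 half-log concentrations up to 100 uM in 0.5% DMSO. TNFRSF1A mRNA by Fluidigm TaqMan qRT-PCR, normalized to ACTB, GAPDH, POLR2A; bidirectional fit.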

Measured: AC50

Nuclear factor erythroid 2-related factor 2 (Homo sapiens), sequence (Q16236 whole entry, looked up): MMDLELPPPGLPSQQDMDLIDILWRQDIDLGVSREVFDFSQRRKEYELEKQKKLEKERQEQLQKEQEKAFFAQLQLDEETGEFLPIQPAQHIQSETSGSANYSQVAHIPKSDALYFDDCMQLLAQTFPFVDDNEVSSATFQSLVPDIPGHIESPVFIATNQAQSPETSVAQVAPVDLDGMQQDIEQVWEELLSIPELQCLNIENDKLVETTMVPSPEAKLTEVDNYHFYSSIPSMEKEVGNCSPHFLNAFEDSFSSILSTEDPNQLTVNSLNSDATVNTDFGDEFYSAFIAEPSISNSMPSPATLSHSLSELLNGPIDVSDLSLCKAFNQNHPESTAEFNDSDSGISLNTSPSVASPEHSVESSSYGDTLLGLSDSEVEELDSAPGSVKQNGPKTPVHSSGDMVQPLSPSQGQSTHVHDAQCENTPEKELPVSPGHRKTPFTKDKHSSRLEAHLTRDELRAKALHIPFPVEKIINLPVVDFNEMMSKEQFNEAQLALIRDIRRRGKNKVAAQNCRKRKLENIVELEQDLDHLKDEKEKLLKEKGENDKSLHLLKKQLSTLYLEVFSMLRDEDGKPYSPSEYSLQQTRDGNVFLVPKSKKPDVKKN
Signal transducer and activator of transcription 3 (Homo sapiens), sequence (P40763 whole entry, looked up): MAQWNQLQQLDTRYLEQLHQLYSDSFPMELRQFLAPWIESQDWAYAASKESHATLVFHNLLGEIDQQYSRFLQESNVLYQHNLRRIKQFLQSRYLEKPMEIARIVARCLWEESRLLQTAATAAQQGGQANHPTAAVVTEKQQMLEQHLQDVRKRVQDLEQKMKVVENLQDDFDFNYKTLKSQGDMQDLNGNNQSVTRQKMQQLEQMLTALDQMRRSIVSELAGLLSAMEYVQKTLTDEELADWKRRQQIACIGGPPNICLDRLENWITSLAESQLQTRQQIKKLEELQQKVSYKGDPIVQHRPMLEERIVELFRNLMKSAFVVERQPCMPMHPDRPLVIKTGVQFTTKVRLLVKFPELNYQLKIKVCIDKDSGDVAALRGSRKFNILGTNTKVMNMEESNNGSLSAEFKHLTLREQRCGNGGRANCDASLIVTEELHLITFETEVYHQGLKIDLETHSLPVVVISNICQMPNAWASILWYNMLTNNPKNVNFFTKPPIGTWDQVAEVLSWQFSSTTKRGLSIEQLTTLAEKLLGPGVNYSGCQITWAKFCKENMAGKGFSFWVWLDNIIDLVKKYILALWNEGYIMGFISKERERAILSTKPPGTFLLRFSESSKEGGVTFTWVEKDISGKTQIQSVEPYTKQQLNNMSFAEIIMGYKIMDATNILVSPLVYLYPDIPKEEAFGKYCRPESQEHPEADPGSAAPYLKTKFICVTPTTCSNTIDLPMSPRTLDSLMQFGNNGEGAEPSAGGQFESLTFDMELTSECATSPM
Nuclear factor NF-kappa-B p105 subunit (Homo sapiens), sequence (P19838 whole entry, looked up): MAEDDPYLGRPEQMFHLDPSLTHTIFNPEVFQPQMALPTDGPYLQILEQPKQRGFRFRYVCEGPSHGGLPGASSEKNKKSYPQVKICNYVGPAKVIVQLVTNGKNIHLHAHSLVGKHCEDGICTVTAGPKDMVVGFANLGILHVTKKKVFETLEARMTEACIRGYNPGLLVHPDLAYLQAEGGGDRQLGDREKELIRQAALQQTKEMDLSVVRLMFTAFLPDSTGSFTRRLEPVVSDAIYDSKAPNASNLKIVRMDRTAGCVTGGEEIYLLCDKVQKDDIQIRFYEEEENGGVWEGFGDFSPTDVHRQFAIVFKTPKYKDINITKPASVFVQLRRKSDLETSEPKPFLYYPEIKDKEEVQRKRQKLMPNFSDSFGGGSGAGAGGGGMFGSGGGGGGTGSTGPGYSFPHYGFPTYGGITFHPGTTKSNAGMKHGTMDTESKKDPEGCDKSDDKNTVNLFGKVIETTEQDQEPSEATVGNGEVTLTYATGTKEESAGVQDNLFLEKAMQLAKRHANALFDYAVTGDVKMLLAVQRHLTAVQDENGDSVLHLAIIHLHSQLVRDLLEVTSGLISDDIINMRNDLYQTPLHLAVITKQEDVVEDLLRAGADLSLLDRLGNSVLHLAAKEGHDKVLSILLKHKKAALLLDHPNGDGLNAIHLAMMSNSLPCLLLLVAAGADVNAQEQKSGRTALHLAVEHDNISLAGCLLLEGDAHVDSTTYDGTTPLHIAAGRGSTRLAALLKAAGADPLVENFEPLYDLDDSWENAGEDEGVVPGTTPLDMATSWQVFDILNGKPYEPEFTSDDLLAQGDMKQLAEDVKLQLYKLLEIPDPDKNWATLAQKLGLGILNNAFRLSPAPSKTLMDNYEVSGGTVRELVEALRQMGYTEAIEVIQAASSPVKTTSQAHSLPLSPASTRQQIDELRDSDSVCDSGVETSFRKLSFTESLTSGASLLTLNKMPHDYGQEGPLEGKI

C#CC(O)C(CC)CCCC (centres undefined)
inactive: [1] | [2] | [3] | [4] | [5] | [6] | [7] | [8] | [9] | [10] | [11] | [12] | [13] | [14] | [15] | [16] | [17] | [18] | [19] | [20]

O=C(O)c1cccnc1
inactive: [1] | [2] | [3] | [4] | [5] | [6] | [7] | [8] | [9] | [10] | [11] | [12] | [13] | [14] | [15] | [16] | [17] | [19] | [20]

Nc1nc(Cl)nc2c1ncn2[C@H]1C[C@H](O)[C@@H](CO)O1
active: [1] 1550 nM | [2] 1720 nM | [4] 3750 nM | [5] 636 nM | [7] 1920 nM | [8] 3120 nM | [9] 811 nM | [10] 452 nM | [15] 999 nM | [16] 2810 nM | [17] 200 nM | [20] 732 nM
inactive: [3] | [6] | [11] | [12] | [13] | [14] | [19]

CC(=O)[C@@]1(O)CC[C@H]2[C@@H]3CCC4=CC(=O)CC[C@]4(C)[C@H]3CC[C@@]21C
active: [5] 7760 nM
inactive: [1] | [2] | [3] | [4] | [6] | [7] | [8] | [9] | [10] | [11] | [12] | [14] | [15] | [16] | [17] | [18] | [19] | [20]

COC(=O)CCC(=O)OC
inactive: [1] | [2] | [3] | [4] | [5] | [6] | [7] | [8] | [9] | [10] | [11] | [13] | [14] | [15] | [16] | [17] | [18] | [19] | [20]

O=NO
inactive: [1] | [2] | [3] | [4] | [5] | [6] | [7] | [8] | [9] | [10] | [11] | [12] | [13] | [14] | [15] | [16] | [17] | [18] | [19] | [20]

O=C(O)CC(O)(CC(=O)O)C(=O)O
inactive: [1] | [2] | [3] | [4] | [5] | [6] | [7] | [8] | [9] | [10] | [11] | [13] | [14] | [15] | [16] | [17] | [19] | [20]
